# According to PubChem BioAssay (NCATS):
# Inconclusive results are not listed. Entries that show only a call come without a potency. A number with no mark means an inactive call. Activity calls are given as the source filed them. The call rests on the fitted dose curve; in most records, active means well fitted inhibition curve with a large enough effect; inconclusive means small, poorly fitted or top-dose-only effect; inactive means flat fitted curve, though single readings scatter.
# Columns and labels:
# CRL-7250 = normal cell line; test: Cytotoxic Profiling of Annotated Libraries Using Quantitative High-Throughput Screening (AID 1296008); details: Five cell lines viability, CellTiter-Glo ATP luminescence, 48-72 h; max response: active compounds read low; further: potency means the concentration at half of the fitted maximal effect
# How it was run: (§1)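 Compounds were pin-transferred onto cells and incubated 48 or 72 hr at 37 degree Celsius, 95% humidity. CellTiter-Glo was added, plates sat 10 min at room temperature, then ATP-coupled luminescence was imaged as the viability read-out.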
# HaCat [1] = test: as above; details: Five cell lines viability, CellTiter-Glo ATP luminescence, 48-72 h; max response: active compounds read low
# How it was run: as §1
# KB-3-1 = test: as above; details: Five cell lines viability, CellTiter-Glo ATP luminescence, 48-72 h; max response: active compounds read low
# How it was run: as §1
# NIH3T3 = test: as above; details: Five cell lines viability, CellTiter-Glo ATP luminescence, 48-72 h; max response: active compounds read low
# How it was run: as §1
# HACAT [2] = test: qHTS assay to identify novel small-molecules to repurpose for Merkel cell carcinoma treatment (AID 1296009); details: MCC and control cell lines, CellTiter-Glo viability, 72 h; at 44.8 µM (top of the series) unless noted
# How it was run: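 Luminescence from CellTiter-Glo, read 10 min after addition at room temperature, reported viability following a 72 hr, 37 degree celsius treatment with NPC or MIPE compounds in titration; values normalized to plate controls.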
# Further: nearly all actives have a fitted effect of over 60% in size.
smiles,measurement,setting,value
O=C(NCCCNc1nc(Nc2cccc(CN3CCOCC3)c2)ncc1C1CC1)C1CCC1,Potency,CRL-7250,5.8 µM (active)
same,outcome,HaCat [1],inactive
same,Potency,KB-3-1,20.6 µM (active)
same,Potency,NIH3T3,4.61 µM (active)
same,outcome,HACAT [2],inactive
CNC(C)C(=O)NC(C(=O)N1CCCC1C(=O)Nc1snnc1-c1ccccc1)C1CCCCC1 (stereo not given),max response,CRL-7250,0.759%
same,outcome,HaCat [1],inactive
same,max response,KB-3-1,3.39%
same,outcome,NIH3T3,inactive
same,outcome,HACAT [2],inactive
CCC(C)/C=C(C)/C=C/C1=CC2=C(Cl)C(=O)C(C)(OC(C)=O)C(=O)C2(O)C(OC)O1 (stereo not given),outcome,CRL-7250,inactive
same,outcome,HaCat [1],inactive
same,outcome,KB-3-1,inactive
same,outcome,NIH3T3,inactive
same,outcome,HACAT [2],inactive [at 17.4 µM]
COc1ccc2cc(-c3cc(-c4cc(Cl)cc(Cl)c4)nn3C(C)c3ccc(C(=O)NCCC(=O)O)cc3)ccc2c1 (stereo not given),max response,CRL-7250,2.03%
same,outcome,HaCat [1],inactive
same,max response,KB-3-1,-23.8%
same,outcome,NIH3T3,inactive
same,outcome,HACAT [2],inactive
CC(C)OC(=O)N1CCC(Oc2ncnc3c2cnn3-c2ccc(S(C)(=O)=O)cc2F)CC1,outcome,CRL-7250,inactive
same,outcome,HaCat [1],inactive
same,max response,KB-3-1,-25.6%
same,max response,NIH3T3,-1.21%
same,outcome,HACAT [2],inactive
Cc1cc(OCCCS(C)(=O)=O)cc(C)c1-c1cccc(COc2ccc(C3=CC(=O)NS3=O)cc2)c1 (stereo not given),max response,CRL-7250,3.79%
same,outcome,HaCat [1],inactive
same,max response,KB-3-1,3.57%
same,max response,NIH3T3,-0.311%
same,outcome,HACAT [2],inactive
O=S(=O)(Cc1ccccc1)Nc1ccc(-c2ccc3c(cnn3-c3ccc(F)cc3)c2)c(C(F)(F)F)c1,max response,CRL-7250,-4.69%
same,outcome,HaCat [1],inactive
same,max response,KB-3-1,-15.9%
same,max response,NIH3T3,-4.39%
same,outcome,HACAT [2],inactive
CC(=O)OC1CC(C)C2(CCC3(CC(=O)OC3O)O2)C2(C)CCCC(C)(C)C12 (stereo not given),outcome,CRL-7250,inactive
same,outcome,HaCat [1],inactive
same,max response,KB-3-1,0.411%
same,max response,NIH3T3,0.0681%
same,outcome,HACAT [2],inactive [at 17.4 µM]
CC(=O)C=C=C1C(C)(C)CC(O)CC1(C)O[C@@H]1O[C@H](CO[C@H]2OC[C@](O)(CO)[C@H]2O)[C@@H](O)[C@H](O)[C@H]1O (stereo not given in full),max response,CRL-7250,-2.66%
same,outcome,HaCat [1],inactive
same,outcome,KB-3-1,inactive
same,max response,NIH3T3,1.53%
same,outcome,HACAT [2],inactive [at 17.4 µM]
O=S(=O)(N[C@H]1CCCC[C@@H]1N1CCOCC1)c1ccc(Cl)cc1,max response,CRL-7250,-16%
same,outcome,HaCat [1],inactive
same,max response,KB-3-1,1.51%
same,outcome,NIH3T3,inactive
same,outcome,HACAT [2],inactive
O=c1[nH]c2ccccc2n1CCN1CCN(c2cccc(C(F)(F)F)c2)CC1,outcome,CRL-7250,inactive
same,outcome,HaCat [1],inactive
same,max response,KB-3-1,-13.2%
same,outcome,NIH3T3,inactive
same,outcome,HACAT [2],inactive
CC1OC(=O)C[C@@H]2C(C(=O)O)=CO[C@@H](O[C@H]3O[C@H](CO)[C@@H](O)[C@H](O)[C@H]3O)[C@H]12 (stereo not given in full),max response,CRL-7250,-4.73%
same,outcome,HaCat [1],inactive
same,outcome,KB-3-1,inactive
same,outcome,NIH3T3,inactive
same,outcome,HACAT [2],inactive
C/C=C(\C)C(=O)OC1C[C@@]2(COC(C)=O)O[C@H]2/C=C\[C@@]2(C)O[C@@H]2[C@H]2OC(=O)C(COC(C)=O)=C12 (stereo not given in full),max response,CRL-7250,-2.2%
same,outcome,HaCat [1],inactive
same,max response,KB-3-1,7.77%
same,max response,NIH3T3,3.22%
same,outcome,HACAT [2],inactive [at 17.4 µM]
COc1ccc(NC(=O)c2ccc(-c3ccc(C(=N)N)cc3C)cc2)cc1N1CCN(C)CC1,max response,CRL-7250,4.07%
same,outcome,HaCat [1],inactive
same,max response,KB-3-1,-9.57%
same,max response,NIH3T3,2.92%
same,outcome,HACAT [2],inactive
Cc1cc2c(N3CCCC3)nc(N3CCCC3)nc2n1C,max response,CRL-7250,1.58%
same,outcome,HaCat [1],inactive
same,max response,KB-3-1,-0.182%
same,max response,NIH3T3,-2.11%
same,outcome,HACAT [2],inactive
Fc1ccc2c(CCNCc3cccc(OCC(F)(F)C(F)F)c3)c[nH]c2c1,max response,CRL-7250,4.88%
same,outcome,HaCat [1],inactive
same,max response,KB-3-1,7.73%
same,outcome,NIH3T3,inactive
same,outcome,HACAT [2],inactive
CC(=O)O[C@@H]1CC[C@@]2(C)C(CC[C@]3(C)C2[C@H](O)C=C2[C@H]4[C@@H](C)[C@H](C)CC[C@]4(C)CC[C@]23C)[C@@]1(C)C(=O)O (stereo not given in full),max response,CRL-7250,-13.3%
same,outcome,HaCat [1],inactive
same,outcome,KB-3-1,inactive
same,outcome,NIH3T3,inactive
same,outcome,HACAT [2],inactive [at 17.4 µM]
C=C1CCC[C@]2(C)CC/C(=C(/CO)C(=O)OC)C[C@@H]12,max response,CRL-7250,-7.08%
same,outcome,HaCat [1],inactive
same,max response,KB-3-1,-2.83%
same,max response,NIH3T3,2.53%
same,outcome,HACAT [2],inactive
O=C(c1cc(Cc2n[nH]c(=O)c3ccccc23)ccc1F)N1CCCNCC1,max response,CRL-7250,0.306%
same,outcome,HaCat [1],inactive
same,outcome,KB-3-1,inactive
same,max response,NIH3T3,0.0332%
same,outcome,HACAT [2],inactive
C=C(C)C1CCC2(C(=O)O)CCC3(C)C(CCC4C5(C)C(C=O)C(O)C(C)(C)C5CCC43C)C12 (stereo not given),max response,CRL-7250,-7.47%
same,outcome,HaCat [1],inactive
same,outcome,KB-3-1,inactive
same,max response,NIH3T3,0.383%
same,outcome,HACAT [2],inactive [at 17.4 µM]
CCC/C=C/C=C/C1CC(O)C2(O)C(=O)OCC12 (stereo not given),outcome,CRL-7250,inactive
same,outcome,HaCat [1],inactive
same,max response,KB-3-1,7.96%
same,max response,NIH3T3,4.66%
same,outcome,HACAT [2],inactive
O=C(O)C1=CO[C@@H](O[C@@H]2O[C@H](CO)[C@@H](O)[C@H](O)[C@H]2O)[C@@H]2C(CO)=CC[C@H]12,max response,CRL-7250,-1.39%
same,outcome,HaCat [1],inactive
same,max response,KB-3-1,6.01%
same,max response,NIH3T3,-3.54%
same,outcome,HACAT [2],inactive
COc1cc(O)cc(/C=C/c2cccc(O)c2)c1,max response,CRL-7250,0.366%
same,outcome,HaCat [1],inactive
same,outcome,KB-3-1,inactive
same,max response,NIH3T3,-7.28%
same,outcome,HACAT [2],inactive
